The text below walks through data of PubChem BioAssay (NCATS).

Where “and” joins values, the source holds several entries; their conditions need not be identical. Identical values can stand only once. Results filed as inconclusive are left out. Calls of active or inactive are those of the source. Calls come from the whole dose curve; as a rule, active = well fitted inhibition curve with a large enough effect; inconclusive = small, poorly fitted or top-dose-only effect; inactive = flat fitted curve, though single readings scatter.
% is set by controls: 0 for no effect and ±100 for the full control effect; potency is the fitted concentration of half-maximal effect.

The assay is described as follows: P-glycoprotein substrates identified in KB-8-5-11 adenocarcinoma cell line, qHTS therapeutic library screen (AID 1346987). Note: nearly all actives have a fitted effect of over 65% in size. The conditions noted are these: KB-8-5-11 (P-gp overexpressing) viability, CellTiter-Glo, 72 h; series mostly up to 44.5 µM; activity change, negative = cytotoxicity: at the top concentration. A digest of the protocol:
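Steps: plate 500 KB-8-5-11 cells/well in DMEM + 10% FCS (colchicine removed); pin compounds in dose-response; incubate 72 h, 37 degree C, 5% CO2; add CellTiter-Glo, 5 min; read luminescence.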
Regarding `CC(=O)c1c(C)cc(O)cc1O[C@@H]1O[C@H](CO)[C@@H](O)[C@H](O)[C@H]1O`, the “activity change, negative = cytotoxicity” value was 7.01% (inactive).

With `C=CC1C(O[C@@H]2O[C@H](CO)[C@@H](O)[C@H](O)[C@H]2O)OC=C(C(=O)OC)C1Cc1nccc2c1[nH]c1ccccc12` (some centres not stated), the “outcome” value is “inactive [at 17.3 µM]”.

For the compound `O=C(O)CCc1cccc(O[C@@H]2O[C@H](CO)[C@@H](O)[C@H](O)[C@H]2O)c1O`, the call was inactive.

Consider `O=C(O[C@H]1[C@@H]2C=CO[C@@H](O[C@@H]3O[C@H](CO)[C@@H](O)[C@H](O)[C@H]3O)[C@@H]2[C@@]2(CO)O[C@@H]12)c1ccc(O)cc1`, for which the “activity change, negative = cytotoxicity” value was 6.64% [at 17.3 µM] (inactive).

`CC1=CCC(C(C)(C)O)CC1` (configuration not stated): the “activity change, negative = cytotoxicity” value is -9.51% (inactive).

With `CC(C)(C)NCC(O)COc1cccc2c1CCCC2=O` (configuration not stated), the compound was classed as inactive.

Consider `C=C1C[C@]23C[C@H]1CC[C@H]2[C@@]12C=C[C@H](O)[C@@](C)(C(=O)O1)[C@H]2[C@@H]3C(=O)O`, for which the “activity change, negative = cytotoxicity” value was 9.21% (inactive).

Turning to `CC(=O)N1c2ccccc2C2(O)CC3C(=O)NC(CC(C)C)C(=O)N3C12` (configuration not stated), the compound was called inactive.

In the case of `O=C(O)C[C@H](O)C[C@H](O)/C=C/c1c(C2CC2)nc2ccccc2c1-c1ccc(F)cc1`, the Potency is 8.2 µM (active) and 5.17 µM (active).

For the compound `C=C/C=C/[C@@H]1OC[C@H](/C=C/C=C/C)[C@H]1O`, the “outcome” value was “inactive [at 93.4 µM]”.

`COc1c2c(c(C)c3c1C(=O)OC3)O[C@@]1(C)C[C@@H](O)[C@]34O[C@](OC)(CC[C@]3(C)[C@H]1C2)OC4(C)C`: the “activity change, negative = cytotoxicity” value was 1.72% [at 17.3 µM] (inactive).

`CO[C@@H]1COCC[C@@H]1N[C@@H]1CC[C@@](C(=O)N2CCc3ncc(C(F)(F)F)cc3C2)(C(C)C)C1`: the “activity change, negative = cytotoxicity” value was 9.1% [at 17.3 µM] (inactive).
